Screens: PubChem, several laboratories
Measles CPE = protection of cells from measles virus | Measles virus-infected cells, CPE protection, absorbance | protection (pct of control), % at 4 µM | actives 1.5% (n = 140,000) | AID 841; in the data active = protection mostly above about 24%, no sharp cut-off; inactive = mostly below about 26%
sEH act = increases human soluble epoxide hydrolase activity; P34913; purified human sEH enzymatic activity, activator screen; activation, % at 2 µM; actives 0.04% (n = 91,000); AID 717; in the data active = activation above about 37%
Target sequence (P34913 whole entry, looked up): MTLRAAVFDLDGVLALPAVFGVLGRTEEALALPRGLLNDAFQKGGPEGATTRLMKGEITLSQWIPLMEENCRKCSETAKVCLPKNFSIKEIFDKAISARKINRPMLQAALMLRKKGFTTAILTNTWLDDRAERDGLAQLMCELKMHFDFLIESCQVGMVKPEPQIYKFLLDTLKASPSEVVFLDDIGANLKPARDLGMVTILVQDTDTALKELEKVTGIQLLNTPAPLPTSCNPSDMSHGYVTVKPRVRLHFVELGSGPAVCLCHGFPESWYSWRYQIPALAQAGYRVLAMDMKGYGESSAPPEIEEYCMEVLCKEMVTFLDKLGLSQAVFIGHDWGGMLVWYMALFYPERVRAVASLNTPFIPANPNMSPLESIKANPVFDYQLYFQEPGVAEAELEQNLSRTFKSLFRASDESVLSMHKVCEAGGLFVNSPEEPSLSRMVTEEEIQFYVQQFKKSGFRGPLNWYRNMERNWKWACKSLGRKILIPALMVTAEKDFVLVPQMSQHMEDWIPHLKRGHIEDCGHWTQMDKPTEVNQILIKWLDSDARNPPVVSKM
PTPN22 inh 2 = inhibitors of human LYP (PTPN22) phosphatase. recombinant LYP catalytic domain, DiFMUP fluorescence. inhibition, % at 2 µM. actives 0.21% (n = 96,000). AID 640;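 active = inhibition at 2 µM at or above a set limit, the screen mean plus 3 SD, cut at about 24% in these data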;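 note: 0% = DMSO with enzyme and 100% = enzyme fully blocked by orthovanadate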
LYP act = activators of human LYP (PTPN22) phosphatase | Q9Y2R2 | recombinant LYP, DiFMUP fluorescence; 0 = plate median, 100 = signal doubled | activation, % at 2 µM | actives 0.11% (n = 96,000);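 active = activation at 2 µM above a set limit, the mean plus 5 SD, cut at about 37% in these data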
sEH inh = inhibitors of human soluble epoxide hydrolase; P34913; recombinant human sEH enzymatic activity assay; inhibition, % at 2 µM; actives 0.34% (n = 91,000); AID 707; in the data active = inhibition above about 80%
Starred values were filed as active, the others as inactive; . = not tested or not shown. Shown are actives, neighbours in structure and some others; about 1.7% of the full set was active somewhere.

SMILES	Measles CPE	sEH act	PTPN22 inh 2	LYP act	sEH inh
S=C(NC1CCCCC1)N1CCN(c2ccccn2)CC1	10.8	.	.	.	.
CC(C)C(CCNC(=O)CC(Cc1ccccc1)c1ccco1)c1ccco1 (stereo unspecified)	24.2	-46.2	24.1*	-21.2	46.0
Cc1cc(-c2csc(N)n2)c(C)n1C	18.1	0.5	-5.1	2.0	1.7
CC1/C(=N/O)CC(c2ccccc2)NC1c1ccccc1 (stereo unspecified)	22.9	-1.3	-4.8	4.2	-1.6
O=C(Nc1nc2ccccc2s1)c1ccc(OCC2CCCO2)cc1 (stereo unspecified)	1.1	.	.	.	.
C=CCNC(=O)c1cc(-c2ccc(Br)cc2)on1	63.1*	14.4	1.2	-2.9	-14.0
CC(C)C1N=C2c3ccccc3N=C(SCC(=O)NCCc3ccc(S(N)(=O)=O)cc3)N2C1=O (stereo unspecified)	43.3*	.	.	.	.
C[n+]1ccn(CC(=O)c2ccc(Cl)cc2)c1	38.8*	.	.	.	.
CCc1c(C)sc(NC(=O)c2ccco2)c1C(=O)N1CCCCC1	37.5*	-2.5	-13.7	10.3	0.1
C/C(N)=C(/C#N)C(=O)COC(=O)C1CCC(C(C)(C)C)CC1 (stereo unspecified)	25.4	-21.3	0.3	1.4	22.4
COc1ccc(Cl)cc1NC(=O)C(C)OC(=O)c1ccc(NS(=O)(=O)c2ccc3[nH]c(=O)[nH]c3c2)cc1 (stereo unspecified)	48.1*	.	.	.	.
COc1ccc(C2CC(c3ccccc3)=NN2C(=O)COC(=O)c2cc(S(=O)(=O)N3CCOCC3)ccc2F)cc1 (stereo unspecified)	14.6	.	.	.	.
Cc1ccc(-n2c(N)c(-c3nc4ccccc4n3C)sc2=S)cc1	6.0	21.3	-4.8	4.7	-23.9
Cc1ccc2oc(-c3ccc(C)c(NC(=S)NC(=O)c4cccs4)c3)nc2c1	59.1*	.	.	.	.
CC1=CCC2([N+](=O)[O-])CN(CC(=O)O)CC1([N+](=O)[O-])C2 (stereo unspecified)	14.6	.	.	.	.
CCOC(=O)c1ccc(Oc2c(C)oc3c(CN4CCN(C)CC4)c(O)ccc3c2=O)cc1	17.7	-8.4	1.2	-1.8	9.9
O=C(O)c1ccc(NC(=S)NC2CCCCC2)cc1	37.7	.	.	.	.
CC(=O)OCCn1c(Br)nc2c1c(=O)[nH]c(=O)n2C	3.9	-2.3	1.2	0.0	3.8
Cc1ccc2occ(/C=N/NC(N)=S)c(=O)c2c1	29.7*	.	.	.	.
CC(C)(C)c1cc(NS(=O)(=O)c2ccc3c(c2)OCCO3)on1	24.5	4.5	-5.7	7.8	-5.3
Cc1ccc(Nc2nnc(-c3ccc(N4CCOCC4)c([N+](=O)[O-])c3)c3ccccc23)cc1	34.9*	.	.	.	.
O=C(CN1C(=O)c2ccccc2C1=O)Nc1sc2c(c1C(=O)NCc1ccco1)CCCC2	61.7*	18.2	11.1	-9.2	-14.2
O=C(NN=C1c2ccccc2-c2ccccc21)c1cccc(Br)c1	7.7	.	.	.	.
COc1ccc(Oc2c(C)oc3c(CN4CCOCC4)c(O)ccc3c2=O)cc1	34.5*	-5.7	-1.5	5.8	5.4
C/C(=C\C(=O)c1ccccc1)Nc1ccc2c(c1)OCO2	29.5*	.	.	.	.
SMILES	Measles CPE	sEH act	PTPN22 inh 2	LYP act	sEH inh
COc1ccc(CCNC(=O)C(C)Sc2ccc(C)cc2)cc1OC (stereo unspecified)	3.6	.	.	.	.
COc1cnc(-c2ccccn2)nc1Sc1ccc(Cl)cc1	6.4	11.7	29.9*	-27.6	-10.6
CC(=O)OCC(=O)[C@@]1(O)CC[C@H]2[C@@H]3CCC4=CC(=O)C=C[C@]4(C)[C@H]3[C@@H](O)C[C@@]21C	6.9	.	.	.	.
CCN(CC)S(=O)(=O)c1ccc(Cl)c(C(=O)NC)c1	44.8*	-4.0	11.4	-10.9	7.8
COc1ccc(CN2CCC(=O)NC2=O)cc1	11.0	5.5	2.4	-4.4	-4.1
COc1ccccc1Oc1c(C)oc2c(CN3CCN(CCO)CC3)c(O)ccc2c1=O	12.5	-0.8	-1.3	-1.5	4.1
COC(=O)Cc1ccc(NC(=S)NN2CCOCC2)cc1	12.0	.	.	.	.
Cc1cccc(C(=O)Nc2ccccc2C(=O)OCc2c(C)noc2C)c1	89.6*	3.3	-0.7	-0.7	-3.1
COc1cc(NC(=O)COC(=O)C2CC2)c(C)cc1[N+](=O)[O-]	26.3	.	.	.	.
COC(=O)c1ccc(S(=O)(=O)N2C3CCC2CC(NC(=O)NC2CCCCC2)C3)cc1 (stereo unspecified)	4.0	-98.0	1.9	-1.3	98.0*
CCSc1nc2ccccc2n1CCC(=O)O	2.0	0.8	-0.8	3.7	2.0
CCOc1ccc(S(=O)(=O)NCCC(=O)OC(C)C(=O)N2CCc3ccccc32)cc1 (stereo unspecified)	53.5*	.	2.4	-4.6	.
CCCCNc1nc(-c2ccccc2)cc(C(F)(F)F)c1C(N)=O	7.2	3.5	0.8	-1.7	1.5
